Experimental findings from PubChem BioAssay (Tox21) are described below.

Inconclusive results are not listed. Where a call stands in place of a potency, no number is given. Active and inactive are the calls of the source. The call rests on the fitted dose curve; in most records, active means well fitted activation curve with a large enough effect in the repeat runs; inconclusive means weak or mixed curves; inactive means flat fitted curve, though single readings scatter.
Potency means the concentration at half of the fitted maximal effect.

The nature of the assay: A CellTox Green Cytotoxicity Assay to monitor cytotoxicity in HEK293 cells - 40 hour (AID 1224871). Further: nearly all actives have a fitted effect of over 45% in size. The conditions noted are these: CellTox Green fluorescence; series mostly up to 76.8 µM. An excerpt:
National Center for Advancing Translational Sciences [NCATS]
NIH Chemical Genomics Center [NCGC]
U.S. Environmental Protection Agency [EPA]
National Institutes of Environmental Health Sciences [NIEHS]
National Toxicology Program [NTP]
Cell-based models are critical for drug discovery. Determining the natural cytotoxic effects resulting from test compounds is an essential research activity. A CellTox Green Cytotoxicity Assay to monitor cytotoxicity in real time of continues cell culture during 40 hours of the compound treatment was used to screen Tox21 10K library compounds in Hek293 cells. CellTox Green Cytotoxicity Assay is a nonlytic, homogeneous, biofluorescent method to measure cytotoxicity in cell culture after experimental manipulation. The assay system uses a proprietary asymmetric cyanine dye that is excluded from viable cells but preferentially stains the dead cell's DNA. […] Viable cells produce no appreciable increases in fluorescence. Therefore, the fluorescence signal produced by the binding interaction with dead cell DNA is proportional to cytotoxicity.
The mixture of Hek293 cell suspension and reagents were dispensed at 600cells/6 ul/well in 1536-well tissue culture treated black solid bottom plates using a Multidrop dispenser. After the assay plates were incubated at a 37 C/5% CO2 incubator for 5 hours, 23 nL of compounds dissolved in DMSO, positive and negative controls was transferred to the assay plate by a pintool work station. The plates were incubated at 37 C for 40 hours. The fluorescence intensity were measured at 0h, 8h, 16h, 24h, 32h and 40h time points using ViewLux plate reader during compound treatment.
With `CC(=N\O)/C(C)=N/O`, the Potency result is “inactive”.
Still for that read-out and setting: with `CC(C)=CC=O` the entry was “inactive”; with `O=C(CCCN1CCN(c2ccc(F)cc2)CC1)NC1c2ccccc2CSc2ccccc21` (stereo not given), “inactive”.
Still for that read-out and setting: with `CN1Cc2cc(C(=O)N3CCC(C4CCNCC4)CC3)ccc2N[C@@H](CC(=O)O)C1=O` the entry was “inactive”; with `N#C/C(=C1/SC[C@@H](c2ccc(Cl)cc2Cl)S1)n1ccnc1`, “inactive”; with `C=CC(C)(C)CC(=O)OC`, “inactive”.
On the same count and under the same terms, then `CC(C)(CCl)c1ccccc1`, with “inactive”; and `CCOCCn1c(C2CCN(CCc3ccc(C(C)(C)C(=O)O)cc3)CC2)nc2ccccc21`, with “inactive”; and `COC(=O)[C@@H]1CC2=CC(=O)CC[C@]2(C)[C@@]23O[C@@H]2C[C@@]2(C)[C@@H](CC[C@@]24CCC(=O)O4)[C@H]13`, with “inactive”.
On to `O=C(OCCOCCO)c1ccccc1Nc1cccc(C(F)(F)F)c1`, for which the Potency was 2.39 µM (active).
`CC(CCc1ccc2c(c1)OCO2)NN` (stereo not given): the Potency entry is “inactive”.
On the same count and under the same terms, then `Cc1cc(C(=C2C=CC(=Nc3ccc(S(=O)(=O)O)cc3S(=O)(=O)O)C=C2)c2ccc(Nc3ccc(S(=O)(=O)O)cc3)cc2)ccc1N`, with “inactive”; and `CCCCCCCCCCCC(=O)[O][Sn]([CH2]CCC)([CH2]CCC)[O]C(=O)CCCCCCCCCCC`, with 6.74 µM (active); and `CCOC(=O)OCC`, with “inactive”.
As for `CCCCC(=O)O[C@]1(C(=O)CO)[C@@H](C)C[C@H]2[C@@H]3CCC4=CC(=O)C=C[C@]4(C)[C@@]3(F)[C@@H](O)C[C@@]21C`, the Potency is 54.9 µM (active).
With `Cc1nccn1-c1ccc(Sc2cccc(C3(C(N)=O)CCOCC3)c2)cc1`, the Potency result is “inactive”.
For `CCCCCCCCCCCCCCCCBr`, the cytotoxicity increase was -0.351% [at 15.8 µM] (inactive).
On to `Cn1c(=O)c2c(ncn2CC(=O)O)n(C)c1=O`, for which the Potency result is “inactive”.
On the same count and under the same terms, with `CC(C)c1nnc2ccc(-c3ocnc3-c3cc(F)ccc3F)cn12` the entry was “inactive”; with `CC(COc1ccc(C(C)(C)C)cc1)OS(=O)OCCCl` (stereo not given), “inactive”; with `NCC1CCCC(CN)C1` (stereo not given), “inactive”.
Turning to `O=C(O)c1ccccc1NCCc1ccccc1`, the Potency entry was “inactive”.
Still for that read-out and setting: with `CC(C)(O)c1ccccc1CC[C@@H](SCC1(CC(=O)O)CC1)c1cccc(/C=C/c2ccc3ccc(Cl)cc3n2)c1` the entry was “inactive”.
With `CCC1(C)CC(=O)NC1=O` (stereo not given), the Potency result is “inactive”.
Same read-out and setting: with `C/C(=N/NC(=O)c1ccncc1)C(=O)O` the entry was “inactive”; with `CCCOCCOCCO`, “inactive”.
Same read-out and setting: with `Nc1ccc(S(=O)(=O)O)cc1` the entry was “inactive”; with `COCC(O)CO` (stereo not given), “inactive”; with `CCCOC(=O)c1ccc(N)cc1`, “inactive”.
Same read-out and setting: with `Brc1cc(-c2ccc(Br)c(Br)c2Br)cc(Br)c1Br` the entry was “inactive”; with `CCCc1c(OCCCOc2ccc(OCC(=O)O)cc2)ccc(C(C)=O)c1O`, “inactive”; with `CNC(=O)N(c1ccccc1)c1ccccc1`, “inactive”.
For the compound `C[Si](NC1CCCCC1)(NC1CCCCC1)NC1CCCCC1`, the Potency entry was “inactive”.
On the same count and under the same terms, then `CCCCCCCC/C=C\CCCCCCCC(=O)OC`, with “inactive”; and `COc1ccc([C@@H]2Sc3ccccc3NC(=O)[C@@H]2O)cc1`, with “inactive”; and `CCC(C)=O`, with “inactive”.
Same read-out and setting: then `OCC1CC=CCC1` (stereo not given), with “inactive”; and `CCCCCCCCSCCO`, with “inactive”.
On the same count and under the same terms, with `O=C(NCCCN1CCOCC1)c1ccc(Cl)cc1` the entry was “inactive”; with `c1cc[c]([Bi]([c]2ccccc2)[c]2ccccc2)cc1`, “inactive”.
